According to PubChem BioAssay (NCI):
Values joined by “and” are separate entries in the source; they are usually repeats but may differ in a detail not shown here. Equal values may be shown once. Compounds without any hit were thinned out: in the full panel of roughly 79,000, 15% have a hit. Values without a mark were called inactive. No stated cut-off is given here; in the data, active means growth inhibition above about 70%; inactive means the rest. Where a SMILES comes first, the peptide text is derived from it. The star is where a group is joined. Cbz = O=C(OCc1ccccc1)*; NHNH2 = NN*

experiment: NCI Yeast Anticancer Drug Screen. Data for the mec2-1 strain (AID 157); conditions: S. cerevisiae mec2-1 strain, hits give high values; at 50.0 µM unless noted
Summary of the method: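 Yeast mec2-1 mutant treated with compound. Readout: growth inhibition vs vehicle controls.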

Row | Structure (SMILES) | growth inhibition
1 | CC1=NN(C(=O)CC(=O)Nc2ccc(C)cc2)C(=O)C1N=Nc1ccc(S(=O)(=O)c2ccc(N=NC3C(=O)N(C(=O)CC(=O)Nc4ccc(C)cc4)N=C3C)cc2)cc1 (stereo not given) | 36%
2 | Cc1ccccc1N=C(N)N | 2.5%
3 | OCC(O)COc1ccc(Cl)cc1 (stereo not given) | -12.8%
4 | Cc1ccc(OCC(=O)O)c(Cl)c1 | -1.9%
5 | COc1ccc(Br)cc1C1OC(=O)c2c(OC)c(OC)cc([N+](=O)[O-])c21 (stereo not given) | 5.25%
6 | CC1CC(=O)Nc2nc3ccccc3n21 (stereo not given) | 6.65%
7 | CCOC(=O)c1sc(C(=O)O)cc1-c1cccs1 | 9.65%
8 | CN(C)Cc1cc(C(=O)/C=C/c2ccc(Cl)c(Cl)c2)cc(CN(C)C)c1O | -14.4%
9 | NC1CCCC2CCC(N)C12 (stereo not given) | 15.6%
10 | Cc1ccc(OCC2OC(n3cnc4c(Cl)ncnc43)CC2Oc2ccc(C)cc2)cc1 (stereo not given) | -10.2% and 3.5%
11 | CC1CCCN(CCC(=O)c2ccc(O)cc2)C1 (stereo not given) | 22.5%
12 | c1ccc(-c2cn(-c3ccccc3)nn2)cc1 | -4.5%
13 | CCOc1cc(/C=N/NC(=O)c2ccccc2NC(=O)c2ccccc2Cl)ccc1O | -1.9%
14 | O=C(OCC(OC(=O)c1ccccc1)C(OC(=O)c1ccccc1)C(OC(=O)c1ccccc1)c1cnn(-c2ccccc2)n1)c1ccccc1 (stereo not given) | 3.85% and 38.2%
15 | O=C(CCCC(=O)N/N=C/c1ccccc1O)N/N=C\c1ccccc1O | -6.65%
16 | Oc1ccc(O)c(CNc2ccc(C(O)C(F)(F)F)cc2)c1 (stereo not given) | 9.2%
17 | COC(=O)Nn1c(C)c(C(=O)OC)c(C(=O)Nc2ccccc2)c1-c1ccccc1 | -3%
18 | CC(O)C(C(=O)O)N(CC1(O)OCC(O)C(O)C1O)N=O (stereo not given) | -13.9%
19 | O=C(Nc1ccc(Cl)cc1Cl)c1cc2nc3ccccc3c(=O)n2c2ccccc12 | 13.6%
20 | O=C(CN1CCCCCC1)Nc1ccc2c(c1)C(=O)c1ccc(NC(=O)CN3CCCCCC3)cc1C2=O | 37.8%

Row | Structure (SMILES) | growth inhibition
21 | CC1C=NNC1=O (stereo not given) | -30.8%
22 | COc1cccc(N)c1N | -15.2%
23 | C=C1CC(COc2ccc3c(C)c(Cl)c(=O)oc3c2)(c2ccccc2)OC1=O (stereo not given) | 20.4%
24 | CCCCC(C)(C)SCCC(=O)O | -7.25%
25 | Nc1nc2ncn(CCO)c2c(=O)[nH]1 | 1.95%
26 | CC(=O)[CH-]C(=O)c1ccccc1.CC(=O)[CH-]C(=O)c1ccccc1.CC(C)CCCC(C)[C@H]1CCC2[C@@H]3CCC4C[C@@H]([O-])CC[C@]4(C)C3CC[C@@]21C.CC(C)CCCC(C)[C@H]1CCC2[C@@H]3CCC4C[C@@H]([O-])CC[C@]4(C)C3CC[C@@]21C.Cl.[Ti+4] (stereo not given in full) | 1.25%
27 | CCc1cc(N(C)C)ccc1N=Nc1ccc([N+](=O)[O-])cc1 | 9.65%
28 | CS(C)=C(C(=O)c1ccccc1)/C(=C/C(=O)c1ccccc1)c1ccccc1 | 26.2%
29 | NC(=S)Nc1ccc(Br)cc1 | 23.6%
30 | CCCCC/C(=N\c1nc[nH]c1C(N)=O)OCC | -12.9%
31 | O=C1OC(c2ccccc2)=N/C1=C/C=C/c1ccco1 | -5.45%
32 | COc1ccc(C)cc1NC(=O)OCCCl | 2.35%
33 | O=C(CCCC1CCCCC1)OC1CCCCC1 | 8.4%
34 | COc1ccccc1/C=C\C#N | -6.1%
35 | COc1cc(O)c2c(=O)cc(-c3ccc(O)cc3O)oc2c1CC=C(C)C | 0.4%
36 | CCOC(=O)CCC(NC(=O)OCc1ccccc1)C(=O)NC(CCC(=O)OCC)C(=O)NN (stereo not given) (Cbz-Glu(OEt)-Glu(OEt)-NHNH2; configuration not given here) | 7.75%
37 | Nc1ccc(S(=O)[O-])cc1.Nc1ccc(S(=O)[O-])cc1.[Zn+2] | -19.9%
38 | C=C1CC[C@](C)(O)[C@@]2(C)CC[C@H]3C(=C(C)C)C(=O)C[C@]3(C)C[C@H]12 | 5.45%
39 | Cc1[nH]c(N)nc(=S)c1CCCNc1ccccc1 | 2.1%
40 | CSc1ccc(C2NC(=O)NC2=O)cc1 (stereo not given) | -14.6%

experiment: NCI Yeast Anticancer Drug Screen. Data for the sgs1 mgt1 strain (AID 161);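 further: 0% = growth of cultures given vehicle only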; conditions: S. cerevisiae sgs1 mgt1 strain, hits give high values; at 50.0 µM unless noted
Summary of the method: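 Inhibition of yeast growth, normalised to vehicle-treated controls, is reported for a strain bearing genetic alterations in DNA damage repair.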

Row | Structure (SMILES) | growth inhibition
41 | CC1=NN(C(=O)CC(=O)Nc2ccc(C)cc2)C(=O)C1N=Nc1ccc(S(=O)(=O)c2ccc(N=NC3C(=O)N(C(=O)CC(=O)Nc4ccc(C)cc4)N=C3C)cc2)cc1 (stereo not given) | 36.8%
42 | Cc1ccccc1N=C(N)N | -1.35%
43 | OCC(O)COc1ccc(Cl)cc1 (stereo not given) | -1.25%
44 | Cc1ccc(OCC(=O)O)c(Cl)c1 | 0.65%
45 | COc1ccc(Br)cc1C1OC(=O)c2c(OC)c(OC)cc([N+](=O)[O-])c21 (stereo not given) | 20.5%
46 | CC1CC(=O)Nc2nc3ccccc3n21 (stereo not given) | -25.2%
47 | CCOC(=O)c1sc(C(=O)O)cc1-c1cccs1 | 11.5%
48 | CN(C)Cc1cc(C(=O)/C=C/c2ccc(Cl)c(Cl)c2)cc(CN(C)C)c1O | 6.3%
49 | NC1CCCC2CCC(N)C12 (stereo not given) | 20.8%
50 | Cc1ccc(OCC2OC(n3cnc4c(Cl)ncnc43)CC2Oc2ccc(C)cc2)cc1 (stereo not given) | 0.05% and 45%
51 | CC1CCCN(CCC(=O)c2ccc(O)cc2)C1 (stereo not given) | 26.3%
52 | c1ccc(-c2cn(-c3ccccc3)nn2)cc1 | -13.7%
53 | CCOc1cc(/C=N/NC(=O)c2ccccc2NC(=O)c2ccccc2Cl)ccc1O | -7.05%
54 | O=C(OCC(OC(=O)c1ccccc1)C(OC(=O)c1ccccc1)C(OC(=O)c1ccccc1)c1cnn(-c2ccccc2)n1)c1ccccc1 (stereo not given) | -6.45% and 58.4%
55 | O=C(CCCC(=O)N/N=C/c1ccccc1O)N/N=C\c1ccccc1O | -20.4%
56 | Oc1ccc(O)c(CNc2ccc(C(O)C(F)(F)F)cc2)c1 (stereo not given) | 16.8%
57 | COC(=O)Nn1c(C)c(C(=O)OC)c(C(=O)Nc2ccccc2)c1-c1ccccc1 | -5.2%
58 | CC(O)C(C(=O)O)N(CC1(O)OCC(O)C(O)C1O)N=O (stereo not given) | 11.3%
59 | O=C(Nc1ccc(Cl)cc1Cl)c1cc2nc3ccccc3c(=O)n2c2ccccc12 | 12.1%
60 | O=C(CN1CCCCCC1)Nc1ccc2c(c1)C(=O)c1ccc(NC(=O)CN3CCCCCC3)cc1C2=O | 51.1%

Row | Structure (SMILES) | growth inhibition
61 | CC1C=NNC1=O (stereo not given) | 23.5%
62 | COc1cccc(N)c1N | -3.6%
63 | C=C1CC(COc2ccc3c(C)c(Cl)c(=O)oc3c2)(c2ccccc2)OC1=O (stereo not given) | 40%
64 | CCCCC(C)(C)SCCC(=O)O | 14.9%
65 | Nc1nc2ncn(CCO)c2c(=O)[nH]1 | 2.8%
66 | CC(=O)[CH-]C(=O)c1ccccc1.CC(=O)[CH-]C(=O)c1ccccc1.CC(C)CCCC(C)[C@H]1CCC2[C@@H]3CCC4C[C@@H]([O-])CC[C@]4(C)C3CC[C@@]21C.CC(C)CCCC(C)[C@H]1CCC2[C@@H]3CCC4C[C@@H]([O-])CC[C@]4(C)C3CC[C@@]21C.Cl.[Ti+4] (stereo not given in full) | 21.4%
67 | CCc1cc(N(C)C)ccc1N=Nc1ccc([N+](=O)[O-])cc1 | 13.5%
68 | CS(C)=C(C(=O)c1ccccc1)/C(=C/C(=O)c1ccccc1)c1ccccc1 | 65%
69 | NC(=S)Nc1ccc(Br)cc1 | 25.5%
70 | CCCCC/C(=N\c1nc[nH]c1C(N)=O)OCC | -37.9%
71 | O=C1OC(c2ccccc2)=N/C1=C/C=C/c1ccco1 | -6%
72 | COc1ccc(C)cc1NC(=O)OCCCl | 2.65%
73 | O=C(CCCC1CCCCC1)OC1CCCCC1 | 8.7%
74 | COc1ccccc1/C=C\C#N | -6.45%
75 | COc1cc(O)c2c(=O)cc(-c3ccc(O)cc3O)oc2c1CC=C(C)C | -0.25%
76 | CCOC(=O)CCC(NC(=O)OCc1ccccc1)C(=O)NC(CCC(=O)OCC)C(=O)NN (stereo not given) (Cbz-Glu(OEt)-Glu(OEt)-NHNH2; configuration not given here) | 2.5%
77 | Nc1ccc(S(=O)[O-])cc1.Nc1ccc(S(=O)[O-])cc1.[Zn+2] | -6.15%
78 | C=C1CC[C@](C)(O)[C@@]2(C)CC[C@H]3C(=C(C)C)C(=O)C[C@]3(C)C[C@H]12 | 10.2%
79 | Cc1[nH]c(N)nc(=S)c1CCCNc1ccccc1 | 6.8%
80 | CSc1ccc(C2NC(=O)NC2=O)cc1 (stereo not given) | -1.95%
